# Assay results published in publication PMC11006913.
# Where a chain is given by its changes, count along the chain named.
# Experiments:
# Assay in all cases: PBM; 200 nM protein, PBS
# Settings in all cases: dsDNA, one strand shown
# HOXB4 [1] = biological target: HOXB4 (Homo sapiens, UniProt P17483 148-234)
# HOXB9 = HOXB9 (Homo sapiens, UniProt P17482 171-250, T197M)
# HOXA4 [2] = biological target: HOXA4 (Homo sapiens, UniProt Q00056 201-287, W262R)
# HOXA4 [3] = biological target: HOXA4 (Homo sapiens, UniProt Q00056 201-287, R217L)
# HOXA4 (Homo sapiens, UniProt Q00056 201-287, R217L), sequence (Q00056 201-287 R217L): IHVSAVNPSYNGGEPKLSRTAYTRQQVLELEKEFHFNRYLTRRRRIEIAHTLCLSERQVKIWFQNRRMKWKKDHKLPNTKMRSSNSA
# HOXB4 [4] = biological target: HOXB4 (Homo sapiens, UniProt P17483 148-234, V174I)
# HOXB4 (Homo sapiens, UniProt P17483 148-234, V174I), sequence (P17483 148-234 V174I): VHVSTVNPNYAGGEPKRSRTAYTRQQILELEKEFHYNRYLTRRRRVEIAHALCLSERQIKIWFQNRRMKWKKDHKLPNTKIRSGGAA
# HOXA4 [5] = biological target: HOXA4 (Homo sapiens, UniProt Q00056 201-287)
# HOXA4 (Homo sapiens, UniProt Q00056 201-287), sequence (Q00056 201-287): as the sequence (Q00056 201-287 R217L) above, with L17R counted along it
# HOXA4 [6] = biological target: HOXA4 (Homo sapiens, UniProt Q00056 201-287, W262F)
# HOXA4 (Homo sapiens, UniProt Q00056 201-287, W262F), sequence (Q00056 201-287 W262F): as the sequence (Q00056 201-287 R217L) above, with L17R, W62F counted along it
# VAX1 [7] = biological target: VAX1 (Homo sapiens, UniProt Q5SQQ9 86-172)
# VAX1 (Homo sapiens, UniProt Q5SQQ9 86-172), sequence (Q5SQQ9 86-172): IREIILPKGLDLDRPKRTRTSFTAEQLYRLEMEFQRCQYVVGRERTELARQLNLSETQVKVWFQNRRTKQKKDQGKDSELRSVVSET
# VAX1 [8] = biological target: VAX1 (Homo sapiens, UniProt Q5SQQ9 86-172, T142I)
# VAX1 (Homo sapiens, UniProt Q5SQQ9 86-172, T142I), sequence (Q5SQQ9 86-172 T142I): as the sequence (Q5SQQ9 86-172) above, with T57I counted along it
# VAX1 [9] = biological target: VAX1 (Homo sapiens, UniProt Q5SQQ9 86-172, K157R)
# VAX1 (Homo sapiens, UniProt Q5SQQ9 86-172, K157R), sequence (Q5SQQ9 86-172 K157R): as the sequence (Q5SQQ9 86-172) above, with K72R counted along it
# HOXA2 [10] = biological target: HOXA2 (Homo sapiens, UniProt O43364 129-215, R185T)
# HOXA2 (Homo sapiens, UniProt O43364 129-215, R185T), sequence (O43364 129-215 R185T): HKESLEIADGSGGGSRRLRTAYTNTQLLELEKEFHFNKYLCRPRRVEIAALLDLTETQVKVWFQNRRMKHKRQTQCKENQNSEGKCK
# HOXA2 [11] = biological target: HOXA2 (Homo sapiens, UniProt O43364 129-215, R185K)
# HOXA2 (Homo sapiens, UniProt O43364 129-215, R185K), sequence (O43364 129-215 R185K): as the sequence (O43364 129-215 R185T) above, with T57K counted along it
# HOXA2 [12] = biological target: HOXA2 (Homo sapiens, UniProt O43364 129-215, Y150S)
# HOXA2 (Homo sapiens, UniProt O43364 129-215, Y150S), sequence (O43364 129-215 Y150S): as the sequence (O43364 129-215 R185T) above, with Y22S, T57R counted along it
# HOXA2 [13] = biological target: HOXA2 (Homo sapiens, UniProt O43364 129-215)
# HOXA2 (Homo sapiens, UniProt O43364 129-215), sequence (O43364 129-215): as the sequence (O43364 129-215 R185T) above, with T57R counted along it
# VENTX [14] = biological target: T1, VENTX (Homo sapiens, UniProt O95231 78-163, R121Q)
# T1 sequence: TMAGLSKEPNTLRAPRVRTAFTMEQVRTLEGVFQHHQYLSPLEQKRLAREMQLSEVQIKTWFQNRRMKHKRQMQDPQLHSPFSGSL
# VENTX [15] = biological target: T2, VENTX (Homo sapiens, UniProt O95231 78-163)
# T2 sequence: T1 sequence with Q44R
# VENTX [16] = biological target: T3, VENTX (Homo sapiens, UniProt O95231 78-163, Y115F)
# T3 sequence: T1 sequence with Y38F, Q44R
# HOXA4 (Homo sapiens, UniProt Q00056 201-287, W262R), sequence (Q00056 201-287 W262R): as the sequence (Q00056 201-287 R217L) above, with L17R, W62R counted along it
# HOXB4 (Homo sapiens, UniProt P17483 148-234), sequence (P17483 148-234): as the sequence (P17483 148-234 V174I) above, with I27V counted along it
# HOXB9, sequence (P17482 171-250 T197M): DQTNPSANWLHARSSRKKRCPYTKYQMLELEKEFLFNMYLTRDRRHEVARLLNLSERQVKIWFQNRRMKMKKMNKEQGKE
sequence,measurement,setting,value
ACCATTAA,binding signal,HOXB4 [1],"13.1 upbm affinity estimate (log intensity, higher = more binding, comparable within an allelic series)"
same,binding signal,HOXB9,"10.1 upbm affinity estimate (log intensity, higher = more binding, comparable within an allelic series)"
same,binding signal,HOXA4 [2],"10.6 upbm affinity estimate (log intensity, higher = more binding, comparable within an allelic series)"
same,binding signal,HOXA4 [3],"12 upbm affinity estimate (log intensity, higher = more binding, comparable within an allelic series)"
same,binding signal,HOXB4 [4],"13.7 upbm affinity estimate (log intensity, higher = more binding, comparable within an allelic series)"
same,binding signal,HOXA4 [5],"14 upbm affinity estimate (log intensity, higher = more binding, comparable within an allelic series)"
same,binding signal,HOXA4 [6],"11.4 upbm affinity estimate (log intensity, higher = more binding, comparable within an allelic series)"
GGAGCTCC,binding signal,HOXB4 [1],"7.69 upbm affinity estimate (log intensity, higher = more binding, comparable within an allelic series)"
same,binding signal,HOXB9,"8.62 upbm affinity estimate (log intensity, higher = more binding, comparable within an allelic series)"
same,binding signal,HOXB4 [4],"7.37 upbm affinity estimate (log intensity, higher = more binding, comparable within an allelic series)"
same,binding signal,VAX1 [7],"7.36 upbm affinity estimate (log intensity, higher = more binding, comparable within an allelic series)"
same,binding signal,VAX1 [8],"7.59 upbm affinity estimate (log intensity, higher = more binding, comparable within an allelic series)"
same,binding signal,VAX1 [9],"7.58 upbm affinity estimate (log intensity, higher = more binding, comparable within an allelic series)"
ATTATTAA,binding signal,HOXB4 [1],"12.9 upbm affinity estimate (log intensity, higher = more binding, comparable within an allelic series)"
same,binding signal,HOXB9,"10 upbm affinity estimate (log intensity, higher = more binding, comparable within an allelic series)"
same,binding signal,HOXB4 [4],"13.6 upbm affinity estimate (log intensity, higher = more binding, comparable within an allelic series)"
CCTACAGG,binding signal,HOXB4 [1],"7.69 upbm affinity estimate (log intensity, higher = more binding, comparable within an allelic series)"
same,binding signal,HOXB9,"8.54 upbm affinity estimate (log intensity, higher = more binding, comparable within an allelic series)"
same,binding signal,HOXB4 [4],"7.75 upbm affinity estimate (log intensity, higher = more binding, comparable within an allelic series)"
ACATTAAT,binding signal,HOXB4 [1],"13 upbm affinity estimate (log intensity, higher = more binding, comparable within an allelic series)"
same,binding signal,HOXB9,"10.1 upbm affinity estimate (log intensity, higher = more binding, comparable within an allelic series)"
same,binding signal,HOXA4 [2],"10.6 upbm affinity estimate (log intensity, higher = more binding, comparable within an allelic series)"
same,binding signal,HOXA2 [10],"12.3 upbm affinity estimate (log intensity, higher = more binding, comparable within an allelic series)"
same,binding signal,HOXA4 [3],"12 upbm affinity estimate (log intensity, higher = more binding, comparable within an allelic series)"
same,binding signal,HOXB4 [4],"13.6 upbm affinity estimate (log intensity, higher = more binding, comparable within an allelic series)"
same,binding signal,HOXA2 [11],"13.2 upbm affinity estimate (log intensity, higher = more binding, comparable within an allelic series)"
same,binding signal,HOXA4 [5],"13.6 upbm affinity estimate (log intensity, higher = more binding, comparable within an allelic series)"
same,binding signal,HOXA2 [12],"11 upbm affinity estimate (log intensity, higher = more binding, comparable within an allelic series)"
same,binding signal,HOXA4 [6],"11.4 upbm affinity estimate (log intensity, higher = more binding, comparable within an allelic series)"
same,binding signal,HOXA2 [13],"12.1 upbm affinity estimate (log intensity, higher = more binding, comparable within an allelic series)"
GGTCATTA,binding signal,HOXB4 [1],"13.3 upbm affinity estimate (log intensity, higher = more binding, comparable within an allelic series)"
same,binding signal,VENTX [14],"11.8 upbm affinity estimate (log intensity, higher = more binding, comparable within an allelic series)"
same,binding signal,HOXB9,"10 upbm affinity estimate (log intensity, higher = more binding, comparable within an allelic series)"
same,binding signal,HOXA4 [2],"10.6 upbm affinity estimate (log intensity, higher = more binding, comparable within an allelic series)"
same,binding signal,VENTX [15],"12.4 upbm affinity estimate (log intensity, higher = more binding, comparable within an allelic series)"
same,binding signal,VENTX [16],"11.8 upbm affinity estimate (log intensity, higher = more binding, comparable within an allelic series)"
same,binding signal,HOXA2 [10],"13 upbm affinity estimate (log intensity, higher = more binding, comparable within an allelic series)"
same,binding signal,HOXA4 [3],"12.5 upbm affinity estimate (log intensity, higher = more binding, comparable within an allelic series)"
same,binding signal,HOXB4 [4],"14 upbm affinity estimate (log intensity, higher = more binding, comparable within an allelic series)"
same,binding signal,HOXA2 [11],"13.7 upbm affinity estimate (log intensity, higher = more binding, comparable within an allelic series)"
same,binding signal,HOXA4 [5],"13.9 upbm affinity estimate (log intensity, higher = more binding, comparable within an allelic series)"
same,binding signal,VAX1 [7],"13.6 upbm affinity estimate (log intensity, higher = more binding, comparable within an allelic series)"
same,binding signal,VAX1 [8],"13.5 upbm affinity estimate (log intensity, higher = more binding, comparable within an allelic series)"
same,binding signal,HOXA2 [12],"10.9 upbm affinity estimate (log intensity, higher = more binding, comparable within an allelic series)"
same,binding signal,HOXA4 [6],"11.9 upbm affinity estimate (log intensity, higher = more binding, comparable within an allelic series)"
same,binding signal,HOXA2 [13],"12.8 upbm affinity estimate (log intensity, higher = more binding, comparable within an allelic series)"
same,binding signal,VAX1 [9],"13.6 upbm affinity estimate (log intensity, higher = more binding, comparable within an allelic series)"
GCCGCTCC,binding signal,HOXB4 [1],"7.92 upbm affinity estimate (log intensity, higher = more binding, comparable within an allelic series)"
same,binding signal,HOXB4 [4],"7.92 upbm affinity estimate (log intensity, higher = more binding, comparable within an allelic series)"
